Reference: PubChem BioAssay (NCI)
This is part of a sample that, as a whole, favours compounds with a hit. Of some 83,000 tested, about 20% had one in any assay.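 Interpretation: 100, growth as untreated; towards 0, rising growth inhibition; 0, no net growth; 0 to -100, cell death. Compounds scoring below 10 were considered active.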 Active and inactive are the calls of the source.

Experiments:
Assay in all cases: NCI-60 one-dose screen, 48 h (100 = growth as untreated, 0 = no growth, -100 = all killed)
Conditions in all cases: 10 µM unless noted
T-47D breast = system: T-47D breast
BT-549 breast = system: BT-549 breast
MDA-MB-435 melanoma = system: MDA-MB-435 melanoma
SW-620 colon = system: SW-620 colon
MCF7 breast = system: MCF7 breast
HCT-116 colon = system: HCT-116 colon
HCC-2998 colon = system: HCC-2998 colon
KM12 colon = system: KM12 colon

Measured: growth

CCCN=C(N)c1ccc(NC(=O)c2ccc(C(=O)Nc3ccc(C(N)=NCCC)cc3)cc2)cc1
inactive: T-47D breast 77.6% | BT-549 breast 93.9% | MDA-MB-435 melanoma 90.2% | SW-620 colon 104% | MCF7 breast 87.8% | HCT-116 colon 92.2% | HCC-2998 colon 109% | KM12 colon 95.5%

Cn1c(COC(=O)NCCN2CCOCC2)nc2c(N3CCOCC3)nc(-c3ccccc3)nc21
active: T-47D breast -28.9% | BT-549 breast -66.4% | MDA-MB-435 melanoma -87.4% | SW-620 colon -76.9% | MCF7 breast -59% | HCT-116 colon -80.9% | HCC-2998 colon -53.8% | KM12 colon -5.33%

COc1ccc(/C=C(/c2ccccc2)[N+](=O)[O-])cc1
active: T-47D breast -64.5% | BT-549 breast -18.7% | MDA-MB-435 melanoma -35.6% | SW-620 colon -57.6% | MCF7 breast -31.3% | HCT-116 colon -71.6% | HCC-2998 colon -80.7% | KM12 colon -36.2%

CCC1(CC)NC(=O)c2c(c3ccc(Cl)c(Cl)c3n2C)C1C#N (configuration not stated)
inactive: T-47D breast 78.5% | BT-549 breast 90.6% | MDA-MB-435 melanoma 99.2% | SW-620 colon 102% | MCF7 breast 97.9% | HCT-116 colon 76.3% | HCC-2998 colon 97.5% | KM12 colon 99.4%

NC(=O)C1(N2CCCCC2)CCN(CCCC(=O)c2ccc(F)cc2)CC1
active: MDA-MB-435 melanoma -48.3%
inactive: T-47D breast 44% | BT-549 breast 56.3% | SW-620 colon 19.6% | MCF7 breast 20% | HCT-116 colon 19.3% | HCC-2998 colon 11% | KM12 colon 15.8%

C=C(C)[C@@H]1CC[C@]2(C(=O)N3CCN(C)CC3)CC[C@]3(C)[C@H](CC[C@@H]4[C@@]5(C)CCC(=O)C(C)(C)[C@@H]5CC[C@]43C)[C@@H]12
inactive: T-47D breast 65.3% | BT-549 breast 96.8% | MDA-MB-435 melanoma 92% | SW-620 colon 73.5% | MCF7 breast 59.2% | HCT-116 colon 31.2% | HCC-2998 colon 82.1% | KM12 colon 80.6%

CC(=O)[C@@H]1CC[C@]2(C(N)=O)CC[C@]3(C)[C@H](CC[C@@H]4[C@@]5(C)CCC(=O)C(C)(C)[C@@H]5CC[C@]43C)[C@@H]12
inactive: T-47D breast 80.2% | BT-549 breast 93.3% | MDA-MB-435 melanoma 99.9% | SW-620 colon 110% | MCF7 breast 89.9% | HCT-116 colon 90.4% | HCC-2998 colon 107% | KM12 colon 100%

Cc1ccc(C2C3CC4CCCCC4N3[C@@]3(C(=O)Nc4cc(Cl)ccc43)C2C(=O)c2nc3ccccc3[nH]2)cc1 (some centres not stated)
inactive: T-47D breast 27.4% | BT-549 breast 52.8% | MDA-MB-435 melanoma 26.5% | SW-620 colon 29.8% | MCF7 breast 13.8% | HCT-116 colon 19.5% | HCC-2998 colon 38.4% | KM12 colon 38%

COc1c(Cl)cc(Cl)c2ccc(C=C3C(=O)N(C)C(=O)N(C)C3=O)nc12
active: HCT-116 colon -46.6%
inactive: T-47D breast 100% | BT-549 breast 90.4% | MDA-MB-435 melanoma 102% | SW-620 colon 105% | MCF7 breast 94.9% | HCC-2998 colon 101% | KM12 colon 101%

CCCCN(CCCC)CCc1c(C)cc(C)c(CCN(CCCC)CCCC)c1O
active: T-47D breast 5.78% | HCT-116 colon 6.6%
inactive: BT-549 breast 43.3% | MDA-MB-435 melanoma 17.1% | SW-620 colon 24.1% | MCF7 breast 12.8% | HCC-2998 colon 19.6% | KM12 colon 41.4%

Clc1nc(Cl)c2ncn(CC3(Cn4cnc5c(Cl)nc(Cl)nc54)COC3)c2n1
active: T-47D breast -61.7% | BT-549 breast -93.2% | MDA-MB-435 melanoma -85.7% | SW-620 colon -88.7% | MCF7 breast -52.4% | HCT-116 colon -100% | HCC-2998 colon -85.3% | KM12 colon -73.4%

COc1ccc(/C=C\c2nc3ccccc3s2)cc1OP(=O)(O)O
active: MDA-MB-435 melanoma -70.4%
inactive: T-47D breast 41.4% | BT-549 breast 44.3% | SW-620 colon 23.2% | MCF7 breast 21.7% | HCT-116 colon 25.9% | HCC-2998 colon 66.9% | KM12 colon 31.4%

CC(C)[N+](C)(CCOC(COc1ccccc1)COc1ccccc1)C(C)C
inactive: T-47D breast 85.7% | BT-549 breast 80.6% | MDA-MB-435 melanoma 91.9% | SW-620 colon 102% | MCF7 breast 91.4% | HCT-116 colon 92.2% | HCC-2998 colon 96.7% | KM12 colon 83.5%

Cn1c2c(Cl)c(Cl)ccc2c2cc(N)[nH]c(=O)c21
inactive: T-47D breast 79.7% | BT-549 breast 64.2% | MDA-MB-435 melanoma 107% | SW-620 colon 77.8% | MCF7 breast 72.4% | HCT-116 colon 83.1% | HCC-2998 colon 85% | KM12 colon 94.2%

CN1CCN(CCCOc2ccc3ncnc(Nc4ccc(Oc5cccc(C(F)(F)F)c5)c(Cl)c4)c3c2)CC1
inactive: T-47D breast 19.2% | BT-549 breast 69.9%
active: MDA-MB-435 melanoma -82% | SW-620 colon -71.6% | MCF7 breast -28.7% | HCT-116 colon -62% | HCC-2998 colon -66.2% | KM12 colon -3.45%

O=C1NC(=S)NC(=O)C1=Cc1cn(Cc2ccccn2)c2ccccc12
inactive: T-47D breast 89.8% | BT-549 breast 66.8% | MDA-MB-435 melanoma 21.3% | SW-620 colon 48.3% | MCF7 breast 34.6% | HCC-2998 colon 54.2% | KM12 colon 57.2%
active: HCT-116 colon 2.36%

COc1ccc(Cn2nc(-c3cc(OC)c(OC)c(OC)c3)c3c2CCc2cnoc2-3)cc1OC
inactive: T-47D breast 65.8% | BT-549 breast 61.1% | SW-620 colon 48% | MCF7 breast 29.8% | HCT-116 colon 46.6% | HCC-2998 colon 70.5% | KM12 colon 54%
active: MDA-MB-435 melanoma -7.19%

COc1ccc(-c2nc(N/N=C/c3cccc(O)c3)nc(N3CCOCC3)c2C#N)cc1
inactive: T-47D breast 72% | BT-549 breast 84.6% | MDA-MB-435 melanoma 97.7% | SW-620 colon 58.9% | MCF7 breast 61.7% | HCT-116 colon 59.1% | HCC-2998 colon 108% | KM12 colon 72.2%

NC(=O)c1cccc(-c2ccccc2N2CCCCC2)c1
inactive: T-47D breast 83% | BT-549 breast 101% | MDA-MB-435 melanoma 100% | SW-620 colon 108% | MCF7 breast 92.5% | HCT-116 colon 89.4% | HCC-2998 colon 102% | KM12 colon 99.1%

Nc1c(C(=O)Nc2ccc(Cl)cc2)cc(-c2nc3ccccc3s2)c(=O)n1NS(=O)(=O)c1ccc(Cl)cc1
inactive: T-47D breast 92.9% | BT-549 breast 122% | MDA-MB-435 melanoma 99.8% | SW-620 colon 96.9% | MCF7 breast 84.2% | HCT-116 colon 98.6% | HCC-2998 colon 107% | KM12 colon 99%

Cc1ccc(-c2csc(/N=C3\C(=O)Nc4ccccc43)n2)cc1
inactive: T-47D breast 20% | BT-549 breast 23.6% | MDA-MB-435 melanoma 12.9% | SW-620 colon 19.4% | KM12 colon 15.2%
active: MCF7 breast 6.92% | HCT-116 colon 4.56% | HCC-2998 colon 6.25%

COC(=O)C1NC(=S)N(c2ccc(Cl)cc2)C1/C=C/c1ccccc1 (configuration not stated)
inactive: T-47D breast 88.2% | BT-549 breast 93.8% | MDA-MB-435 melanoma 85.5% | SW-620 colon 108% | MCF7 breast 101% | HCT-116 colon 95.6% | HCC-2998 colon 93.2% | KM12 colon 96%

CCSc1ccc2c(c1)N(CCCN1CCN(C)CC1)c1ccccc1S2
active: MDA-MB-435 melanoma -15.1% | KM12 colon 4.74%
inactive: T-47D breast 47% | BT-549 breast 73.2% | SW-620 colon 45.5% | MCF7 breast 20.5% | HCT-116 colon 21.9% | HCC-2998 colon 13.4%

O=C(NNc1nc(Cl)nc(N2CCN(C(c3ccccc3)c3ccccc3)CC2)n1)c1ccccc1
inactive: T-47D breast 54.8% | MDA-MB-435 melanoma 58.7% | MCF7 breast 82.5% | KM12 colon 76.9%
active: BT-549 breast 7.6% | SW-620 colon -40.7% | HCT-116 colon -23.9% | HCC-2998 colon -24.5%

CCCCCCCCOC(=O)c1ccc(O)c(OC)c1
inactive: T-47D breast 82.7% | BT-549 breast 102% | MDA-MB-435 melanoma 106% | SW-620 colon 109% | MCF7 breast 66.9% | HCT-116 colon 102% | HCC-2998 colon 97.9% | KM12 colon 102%

O=C(N/N=C/c1ccc(O)c(O)c1)c1sc2ccccc2c1Cl
inactive: T-47D breast 62.3% | BT-549 breast 84.4% | MDA-MB-435 melanoma 88.7% | SW-620 colon 75.2% | MCF7 breast 54.4% | HCT-116 colon 80% | HCC-2998 colon 96.5% | KM12 colon 89%

Nc1nnc2cc(Cl)ccc2n1
inactive: T-47D breast 93.1% | BT-549 breast 114% | MDA-MB-435 melanoma 106% | SW-620 colon 96.5% | MCF7 breast 88.7% | HCT-116 colon 101% | HCC-2998 colon 110% | KM12 colon 97%

Clc1ccc(C2CC(c3cccc(Nc4ccncc4)c3)=NN2c2ccccc2)cc1 (configuration not stated)
inactive: T-47D breast 58.6%
active: BT-549 breast -75.9% | MDA-MB-435 melanoma -46.1% | SW-620 colon -79.8% | MCF7 breast 4.93% | HCT-116 colon -79.6% | HCC-2998 colon -31.5% | KM12 colon -7.31%

N#Cc1cc(-c2nc3ccccc3s2)c(=O)n(NS(=O)(=O)c2ccc(Cl)cc2)c1N
inactive: T-47D breast 96.6% | BT-549 breast 105% | MDA-MB-435 melanoma 101% | SW-620 colon 97.7% | MCF7 breast 99.9% | HCT-116 colon 98.5% | HCC-2998 colon 111% | KM12 colon 102%
